Records with an inconclusive call do not appear. Active and inactive are the calls of the source. The calls were made as follows: active = hit-call score of the fitted dose curve at least 0.9, where 1 is the maximum; inconclusive = response in the unintended direction; inactive = score below 0.9.
Columns and labels:
[1] = ArunA_CellTiter_hNC: Viability Assessment in the ArunA Biomedical's Oris Neural Crest (hNC) Cell Migration Assay (AID 2283752)
Experimental: ArunA_CellTiter_hNC is a cell-based, single-readout assay that uses human H9-derived embryonic neural crest stem cells (hNC). Measurements were taken 72 hours after chemical dosing in a 96-well plate.ArunA_CellTiter_hNC is an assay component measured from the ArunA_CellTiter_hNC assay. It is designed to make measurements of viability, a form of viability reporter, as detected with fluorescence intensity signals by HCS Fluorescent Imaging technology. Data from the assay component ArunA_CellTiter_hNC was analyzed at the endpoint, ArunA_CellTiter_hNC, in the positive analysis fitting direction relative to DMSO as the negative control and baseline of activity. Using a type of viability reporter, loss-of-signal activity can be used to understand viability. To generalize the intended target to other relatable targets, this assay endpoint is annotated to the cell cycle intended target family, where the subfamily is cytotoxicity.
To assess the hNP and hNC migration and cell titer endpoints, 60,000 cells per well were plated onto Matrigel in basal growth medium with LIF and bFGF in a 96-well plate format. Plates were incubated for 16 h at 37C followed by a 72 h exposure to chemical in the test medium. For the migration endpoints, cells were seeded and incubated in presence of 'seeding stoppers' to prevent cell migration and growth into the detection zone. At the beginning of chemical exposure, stoppers were removed, and growth medium was replaced with test medium. In the case of the stopper control wells, stoppers remained in place following replacement of growth medium with test medium. Following 72 -h exposure to the test medium, cells were stained at 37C for 30-60 min with calcein-AM. Cell viability in the detection zone was quantitated using a Flexstation3 microplate reader (ex494 nm/em 517 nm). Corresponding cell titer endpoints were assessed for the hNP and hNC cells using the Promega CellTiter Aqueous One Solution Cell Proliferation Assay (Cat no. G3581; CellTiter 96). Finally, to gain insight into the mechanisms by which cells migrate into the detection zone, Ki-67 expression was quantified for 10 additional chemicals in the hNP and hNC systems. Additionally, cytochalasin D was used as a positive control to inhibit cell migration. Supplementing the AB2 Basal Medium: 1. Decontaminate the external surfaces of all supplement vials and the medium bottle with ethanol or isopropanol. 2. Aseptically open each supplement vial and add the amount indicated below to the basal medium with a pipette. To make 100 ml of complete medium: AB2 Neural Medium 96 mL, ANS Supplement 2 mL, bFGF (50 ug/mL) 40 uL, LIF (10 ug/mL) 100 uL, L-Glutamine (200 mM) 1 mL, Penicillin (5,000 U/mL)/ Streptomycin (5,000 ug/mL) 1 mL. 3. Supplemented medium should be stored at 2-8C, protected from light. […]

[2] = ArunA_CellTiter_hNP: Viability Assessment in the ArunA Biomedical's Oris Neural Crest (hNC) Cell Migration Assay (AID 2283753)
How it was run: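 Viability read with CellTiter 96 Aqueous One after 72 h chemical exposure of human hNP1 neuroprogenitors, which were plated on Matrigel in LIF/bFGF medium 16 h beforehand. Endpoint fitted in positive direction relative to DMSO.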

[3] = ArunA_Migration_hNP: ArunA Biomedical's Oris Neuroprogenitor (hNP) Cell Migration Assay (AID 2283754)
How it was run: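 Readout is calcein-AM fluorescence (ex494/em517) of cells migrating into the detection zone, relative to DMSO. hNP1 cells (H9-derived) grown on Matrigel behind stoppers 16 h, then stoppers pulled and chemical applied 72 h; cytochalasin D as control.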

[4] = ArunA_Migration_hNC: ArunA Biomedical's Oris Neural Crest (hNC) Cell Migration Assay (AID 2283755)
How it was run: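 Calcein-AM fluorescence (ex494 nm/em 517 nm) in the stopper-defined detection zone quantifies migration of hNC cells after 72 h chemical exposure; 60,000 cells/well plated on Matrigel with LIF and bFGF, 16 h pre-incubation. DMSO baseline.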

[5] = ArunA_NOG_NucleusCount: ArunA Biomedical's Neurite Outgrowth (NOG) Assay for Nucleus Count (AID 2283756)
How it was run: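 Viable neuron count, from Hoechst nuclei passing size and intensity gates, imaged at 20x on differentiated H9-derived human neurons. Exposure lasted 48 h from seeding; activity was scored relative to DMSO.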

[6] = target: Luciferin 4-monooxygenase (Photinus pyralis) (UniProt P08659); test: CCTE_Simmons_QuantiLum_inhib_2: CCTE's Firefly Luciferase Inhibition Assay, Simmons Lab (AID 2283767);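 as to AC50: potency for inhibitors that lower luciferase luminescence relative to DMSO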
Chain of Luciferin 4-monooxygenase (Photinus pyralis) (P08659 whole entry, looked up): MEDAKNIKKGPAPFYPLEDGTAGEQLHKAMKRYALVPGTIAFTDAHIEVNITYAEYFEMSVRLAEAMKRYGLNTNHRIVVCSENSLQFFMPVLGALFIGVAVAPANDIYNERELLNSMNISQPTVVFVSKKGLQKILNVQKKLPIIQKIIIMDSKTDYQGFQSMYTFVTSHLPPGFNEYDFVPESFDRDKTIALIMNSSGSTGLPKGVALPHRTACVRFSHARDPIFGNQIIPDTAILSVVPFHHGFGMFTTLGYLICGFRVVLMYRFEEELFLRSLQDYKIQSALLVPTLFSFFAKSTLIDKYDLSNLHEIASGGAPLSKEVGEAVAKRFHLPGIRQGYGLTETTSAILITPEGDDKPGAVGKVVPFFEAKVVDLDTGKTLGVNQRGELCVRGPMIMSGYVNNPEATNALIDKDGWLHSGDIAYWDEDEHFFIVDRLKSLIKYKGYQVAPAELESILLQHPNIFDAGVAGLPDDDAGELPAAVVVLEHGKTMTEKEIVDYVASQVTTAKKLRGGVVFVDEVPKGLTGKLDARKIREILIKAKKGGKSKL
How it was run: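 Eight test concentrations, 5 nM up to 87.5 uM final, preincubated 30min at 37C in the dark with purified luciferase (0.5% DMSO final). Detection reagent (150uM D-luciferin, 147uM dATP, 75uM CoA, pH 7.8) injected per well before kinetic luminescence read; three replicates.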

[7] = ArunA_NOG_NeuriteLength: ArunA Biomedical's Neurite Outgrowth (NOG) Assay for Neurite Length (AID 2283757)
How it was run: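 Total neurite length per neuron, from traced βIII-tubulin-labelled processes longer than 10 um on viable Hoechst-gated cells, was scored as decrease from DMSO. Cells were hESC (H9)-derived neurons given 48 h chemical exposure immediately after seeding.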

[8] = ArunA_NOG_NeuritesPerNeuron: ArunA Biomedical's Neurite Outgrowth (NOG) Assay for Neurites Per Neuron (AID 2283758)
Experimental: ArunA_NOG (Neurite Outgrowth) is a cell-based, image-based assay that uses human H9-derived embryonic differentiated neurons (hNN). Measurements were taken 48 hours after chemical dosing in a 96-well plate.ArunA_NOG_NeuritesPerNeuron is an assay component measured from the ArunA_NOG assay. It is designed to make measurements of neurite outgrowth related to number of neurites per neuron, using a form of morphology reporter, as detected with fluorescence intensity signals by HCS Fluorescent Imaging technology. Data from the assay component ArunA_NOG_NeuritesPerNeuron was analyzed at the endpoint, ArunA_NOG_NeuritesPerNeuron, in the positive analysis fitting direction relative to DMSO as the negative control and baseline of activity. […]
Chemical treatment: Differentiated hNN cells were seeded and immediately exposed to test medium for 48 h. Following chemical exposure, cell bodies were stained with Hoechst 33,258 to quantitate viable neuron count and neurites were labeled with bIII-tubulin/DyLight1 488. High content imaging assessed the neurite outgrowth endpoints: neurite total length per neuron (um), neurite count per neuron, and branch points per neurite using the methods described in (Harrill et al 2010). […] Fixed integration times for image acquisition in each channel were determined by manual sampling of control-treated wells across multiple plates. […]

[9] = ArunA_NOG_BranchPointsPerNeurite: ArunA Biomedical's Neurite Outgrowth (NOG) Assay for Branch Points Per Neurite (AID 2283759)
How it was run: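 Automated image analysis traced neurites (processes >10 um) from valid cell bodies after Hoechst and βIII-tubulin staining. hNN cells from H9 embryonic stem cells, 48 h exposure. Fitted bidirectionally against DMSO.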

[10] = tested on: chicken Androgen Receptor (AR), gene 422165; test: ATG_chAR_XSP1: Attagene TRANS-FACTORIAL Multi-Species (XSP1) HepG2 Assay for chicken Androgen Receptor (AR) (AID 2283768)
How it was run: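 Reporter mRNA read by RT-PCR with fluorescent labelling and capillary electrophoresis 24 h after chemical dosing of transiently transfected HepG2 cells. Chicken AR-Gal4 chimera, partially stimulated with 3 nM 6-alpha-fluorotestosterone; activity fitted upward relative to DMSO.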

CCCCC(CC)COP(=O)(Oc1ccccc1)Oc1ccccc1 (stereo unspecified)
outcome [1]: inactive | outcome [2]: inactive | outcome [3]: inactive | outcome [4]: inactive | outcome [5]: inactive

CCOP(=S)(OCC)SCSCC
outcome [6]: inactive

O=S1(=O)OCC2C(CO1)C1(Cl)C(Cl)=C(Cl)C2(Cl)C1(Cl)Cl (stereo unspecified)
AC50 [6]: 31.9 µM (active)

O=C(O)C1C(C(=O)O)C2(Cl)C(Cl)=C(Cl)C1(Cl)C2(Cl)Cl (stereo unspecified)
outcome [1]: inactive | outcome [3]: inactive | outcome [4]: inactive | outcome [7]: inactive | outcome [8]: inactive | outcome [9]: inactive

O=c1ssc(Cl)c1Cl
AC50 [6]: 18 µM (active)

O=S(=O)(c1ccc(O)cc1)c1ccc(O)cc1
outcome [6]: inactive

[N-]=[N+]=[N-]
outcome [6]: inactive

CCC1(c2ccccc2)C(=O)N=C(O)NC1=O (stereo unspecified)
outcome [6]: inactive

CCOP(=S)(Oc1ccc([N+](=O)[O-])cc1)c1ccccc1 (stereo unspecified)
outcome [6]: inactive

O=P(Oc1ccccc1)(Oc1ccccc1)Oc1ccccc1
outcome [1]: inactive | outcome [2]: inactive | outcome [3]: inactive | outcome [5]: inactive | outcome [10]: inactive

CCCCc1ccc(O)cc1
outcome [6]: inactive

Cc1cccc(N)c1
outcome [6]: inactive

c1ccc(OP(Oc2ccccc2)Oc2ccccc2)cc1
outcome [6]: inactive

CC(C)(C)c1ccc(O)cc1
outcome [6]: inactive

CCCCCCCc1ccc(O)cc1
AC50 [6]: 43.6 µM (active)

Nc1cc2c3c(c1)C(c1ccccc1)=N[C@@H](NC(=O)c1cccnc1)C(=O)N3CC2
outcome [6]: inactive

Nc1ccc2ccccc2c1
AC50 [6]: 53.8 µM (active)

CCC(C)(C)c1ccc(O)cc1
outcome [6]: inactive

CCCCN(CC)C(=O)SCCC
outcome [6]: inactive

Cc1ccc(N)cc1N
outcome [1]: inactive | outcome [3]: inactive | AC50 [4]: 55.6 µM (active) | outcome [5]: inactive | outcome [8]: inactive | outcome [9]: inactive | AC50 [6]: 21.6 µM (active)

Nc1ccc(Cl)cc1
outcome [6]: inactive

c1ccc2c(c1)Nc1ccccc1S2
outcome [6]: inactive

From PubChem BioAssay (EPA / NIEHS)
